# esBAF inh – Bmi1 luciferase reporter increase in mESCs, primary screen, esBAF inhibitor project, mouse ES cells, Bmi1 luciferase knock-in, single point | 350,000 compounds, 2% hits | reporter increase, % at 12.5 µM | AID 602393, 2012 | 24 h; 100% = twice the neutral-well signal; in the data active = activation above about 40%; inconclusive = no clear call, values can overlap the other calls;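 also: a rise in the Bmi1 reporter signal indicates esBAF inhibition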
# FXN GAA850 act – FXN promoter activators, primary screen, cell-based, luciferase luminescence, HEK293 lucGAA850. HEK293 lucGAA850 FXN promoter luciferase reporter, 24 h; percent of 10 µM SAHA response. activation, % at 6 µM. 360,000 compounds, 0.56% hits;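 active = activation above the average of all compounds screened plus 3 SD, cutoff fixed separately per campaign, cut at about 7.5% in these data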
# MITF TRPM1 HTS – activators of MITF-driven TRPM1 promoter reporter, primary screen, cell-based, SK-MEL-5, luciferase, single point | SK-MEL-5 TRPM1-promoter luciferase, 24 h; % of positive control, neutral wells = 0 | activation, % at 12.5 µM | 300,000 compounds, 0.75% hits;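 active = mean activation of at least 80% with every replicate also reaching 80%; inconclusive = mean reaches 80% but some replicate falls short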
# Wnt act – Wnt/beta-catenin pathway activators, primary screen, cell-based, plate reader, single point; Wnt/beta-catenin reporter cell assay, activator; activation, % at 9.35 µM; 300,000 compounds, 1.2% hits; AID 743398, 2014; in the data active = activation above about 30%, passing the limit was not always enough; inconclusive = no clear call, values can overlap the other calls
# esBAF Ring1 qPCR – Ring1 mRNA increase in mouse ESCs, confirmation, esBAF inhibitor project, cell-based, mouse ESC, RT-qPCR, cherry-pick; shares compounds with esBAF inh; mouse ESC E14, Ring1 mRNA RT-qPCR fold change; fold change at 33 µM; 550 tested, under 10 active; AID 743176, 2013;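 active = Ring1 gene expression raised more than 2-fold over untreated cells in both replicates at either tested dose; inconclusive = only one replicate above 2-fold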;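 also: Ring1 transcript normalised to actin housekeeping signal by TaqMan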
# Fgf4 repress – Fgf4 mRNA decrease in mouse ESCs, confirmation, esBAF inhibitor project, cell-based, mouse ESC, RT-qPCR, cherry-pick. shares compounds with esBAF inh. mouse ESC E14, Fgf4 mRNA qPCR fold change; active compounds read low. Fgf4 expression fold change at 33 µM. 550 compounds, 4% hits;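 active = Fgf4 expression under 0.8 fold of control in both repeat measurements at one or both tested doses; inconclusive = under 0.8 fold in just a single repeat measurement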;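 also: Fgf4 transcript normalised to actin in duplex TaqMan qPCR; cells exposed to compound for 24 h before lysis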
# Bmi1 derepress – esBAF inhibition via Bmi1 de-repression, confirmation, cell-based, RT-qPCR, mouse ESC, single point, cherry-pick. shares compounds with esBAF inh. mouse ESE14 ES cells, Bmi1 mRNA qPCR fold; active compounds read high. fold change at 33 µM. 550 tested, under 10 active;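 active = Bmi1 expression fold change above 6 at either tested concentration, seen in replicate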;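 also: higher fold means more Bmi1 de-repression and stronger esBAF inhibition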
# A549 cytotox – A549 cell cytotoxicity, cytotoxicity control, plate reader, single point, cherry-pick; cell viability change % (negative = cytotoxic), % at 25 µM, hits read low; AID 743188, 2013; 550 tested, under 10 active; shares compounds with esBAF inh; call rule not given here
# HepG2 tox SP – HepG2 cell cytotoxicity, cytotoxicity control, plate reader, single point, cherry-pick. shares compounds with esBAF inh. active compounds read low. activity change, negative = inhibition, % at 25 µM. 550 compounds, 4% hits; in the data active = activity change below about -50%
# HEK293 tox SP – HEK293 cell cytotoxicity, cytotoxicity control, plate reader, single point, cherry-pick | shares compounds with esBAF inh | activity change, negative = inhibition, % at 25 µM, hits read low | 550 compounds, 3% hits; in the data active = activity change below about -38%, passing the limit was not always enough
# A number is an active result; n = inactive; u = inconclusive; x = not tested or not shown. This is a sample that favours compounds with a hit; in the whole collection about 2.8% have one here.
SMILES,esBAF inh,FXN GAA850 act,MITF TRPM1 HTS,Wnt act,esBAF Ring1 qPCR,Fgf4 repress,Bmi1 derepress,A549 cytotox,HepG2 tox SP,HEK293 tox SP
C[C@H]1CN([C@@H](C)CO)C(=O)Cc2cc(NS(=O)(=O)c3ccccc3)ccc2O[C@H]1CN(C)S(=O)(=O)c1ccc(F)cc1,n,x,x,x,x,x,x,x,x,x
Cc1ccc(CNC(=O)C2CCC(=O)N(CCc3ccc(Cl)cc3)C2)s1 (configuration not stated),n,n,n,n,x,x,x,x,x,x
C[C@@H]1CCCCO[C@H](CN(C)S(=O)(=O)c2cn(C)cn2)[C@H](C)CN([C@@H](C)CO)C(=O)c2cc(NC(=O)Nc3ccc4c(c3)OCO4)ccc2O1,n,x,x,x,x,x,x,x,x,x
COC(=O)N1CCCC(c2cc(C(=O)Nc3ccccc3Cl)no2)C1 (configuration not stated),73,n,x,n,n,n,n,n,n,n
O=C(Nc1ccc(F)cc1)Nc1ccc2c(c1)[C@H]1C[C@@H](CC(=O)N3CCOCC3)O[C@H](CO)[C@H]1O2,n,x,x,x,x,x,x,x,x,x
C[C@@H]1CN([C@H](C)CO)C(=O)c2cccc(NC(=O)Nc3ccc(F)cc3)c2O[C@H]1CN(C)C(=O)Nc1ccccc1,n,x,x,x,x,x,x,x,x,x
O=C(Nc1ccc2oc(-c3cccnc3)nc2c1)c1cccnc1,n,n,x,n,x,x,x,x,x,x
O=C(C[C@@H]1C=C[C@H](NC(=O)C2CC2)[C@H](CO)O1)Nc1ccccc1,n,x,x,x,x,x,x,x,x,x
C[C@@H]1CN([C@@H](C)CO)S(=O)(=O)c2ccc(C#CC3(O)CCCC3)cc2O[C@@H]1CN(C)C(=O)c1ccncc1,n,x,x,x,x,x,x,x,x,x
O=C(Nc1ccc2nc(-c3cccs3)[nH]c2c1)c1cccs1,x,n,n,n,x,x,x,x,x,x
O=C(Nc1ccc(F)cc1F)NC1CCCCCCC1,63,n,n,n,n,n,n,n,-51,n
O=C(Nc1ccc(Cl)c(Cl)c1)Nc1ccccc1O,74,n,x,n,n,u,n,n,n,n
COc1ccc(-c2cc(C(=O)N3CCN(c4ccccc4)CC3)no2)cc1,60,n,n,n,n,n,n,n,n,n
N#Cc1ccc(C=NN2CCCCCC2)cc1,69.2,n,n,47.6,n,u,n,n,n,n
O=C(C[C@@H]1CC[C@@H](NC(=O)c2ccc(F)cc2)[C@H](CO)O1)NCc1ccncn1,n,x,x,x,x,x,x,x,x,x
CC(C)(C)NC(=O)c1ccc2nccnc2c1,n,n,x,x,x,x,x,x,x,x
CC(C)NC(=O)Nc1cccc2c1O[C@H](CN(C)Cc1ccc(Cl)c(Cl)c1)[C@@H](C)CN([C@@H](C)CO)C2=O,n,x,x,x,x,x,x,x,x,x
Cc1ccc(S(=O)(=O)N(C)CC(=O)N2CCCCCCC2)cc1,n,n,n,n,x,x,x,x,x,x
C[C@H]1CCCCO[C@@H](CN(C)C(=O)Cc2ccccc2)[C@@H](C)CN([C@@H](C)CO)C(=O)c2cc(NC(=O)CCC(F)(F)F)ccc2O1,n,x,x,x,x,x,x,x,x,x
CS(=O)(=O)c1cccc(-c2csc(N3CCC(C(N)=O)CC3)n2)c1,67.9,n,n,n,n,n,n,n,n,n
O=C(Nc1ccc(-c2cnco2)cc1)c1ccc(F)cc1F,63,n,n,39,1.1,n,n,n,n,n
Cc1sc2c(c1C)CN(C(C)(C)C)CN2C(=O)c1ccccc1,65.6,n,n,x,n,n,n,n,n,n
CCN(CC)C(=O)OCc1c(-c2ccccc2)ncc2ccccc12,105.8,n,101.6,u,n,u,n,n,n,n
O=C(Cc1cccs1)Nc1nc2c(s1)CCCC2,59,n,n,n,n,0.79,n,n,n,-55
COC(=O)c1cc(Nc2cc(C)c3c(O)cccc3n2)cc(C(=O)OC)c1,n,n,n,n,x,x,x,x,x,x
SMILES,esBAF inh,FXN GAA850 act,MITF TRPM1 HTS,Wnt act,esBAF Ring1 qPCR,Fgf4 repress,Bmi1 derepress,A549 cytotox,HepG2 tox SP,HEK293 tox SP
Cc1ccc(C(=O)Nc2ccc(Br)c(C(F)(F)F)c2)cc1,74,n,84,x,n,n,n,n,n,-56
Nc1[nH]c(N=NC(=O)c2ccccc2)c2ccccc12,x,n,n,n,x,x,x,x,x,x
Cc1c(Cl)cccc1NC(=O)c1cc(C2CC2)on1,67,n,n,n,n,n,n,n,n,n
COc1ccc(CN(C)C[C@@H]2Oc3ccc(NS(C)(=O)=O)cc3C(=O)N([C@H](C)CO)C[C@H]2C)cc1,n,x,x,x,x,x,x,x,x,x
CN(C)C(=O)C[C@@H]1CC[C@H]2[C@@H](COC[C@@H](O)CN2C(=O)C2CC2)O1,n,x,x,x,x,x,x,x,x,x
O=C(Nc1ccccc1Cl)c1cc(C2CCCN(C(=O)OCCF)C2)on1 (configuration not stated),u,n,x,n,x,x,x,x,x,x
Fc1ccc2nc(-c3ccccc3)ccc2c1,60,x,x,n,n,n,n,n,-58,n
Cc1ccc(OCc2cc(C(=O)N(C)CCc3ccccn3)no2)cc1C,87.3,n,n,n,n,n,n,n,n,n
Fc1cccc(F)c1/C=N/Nc1ccccn1,x,n,n,n,x,x,x,x,x,x
COC(=O)c1ccc2[nH]c(C(C)(C)O)c(C)c2c1,57,n,n,n,n,n,n,n,n,n
CCSc1nc2c(c(=O)n(C)c(=O)n2C)n1Cc1ccc(Cl)cc1,n,n,n,x,x,x,x,x,x,x
Cc1ccc(Nc2cccccc2=O)cc1,55,n,u,n,n,n,n,n,n,n
COc1ccc(-c2noc(CCCC(=O)N3CCN(c4cc(C)ccc4C)CC3)n2)cc1,62.3,n,n,n,n,n,n,n,n,n
COc1ccc(C(=O)N2CCc3ccccc32)cc1,68,n,x,n,n,n,n,n,n,n
COc1ccc(NC(=O)Nc2cc(C)ccc2F)cc1,123,n,101,n,n,n,n,n,n,n
COc1ccc(NC(=O)Nc2ccc3c(c2)C(=O)N([C@@H](C)CO)C[C@@H](C)[C@H](CN(C)C(=O)Nc2ccc(OC)cc2)O3)cc1,n,x,x,x,x,x,x,x,x,x

# Assay outcomes from PubChem BioAssay.
